Data on 69 molecules can be found in PubChem BioAssay AID2227 (Johns Hopkins Ion Channel Center, 2009).

In all, about 310,000 compounds went through this assay and about 1,300 (0.42%) were called active.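 How the source made its calls: active means B-score of calcium response area above 5 SD of library B-scores, with initial fluorescence ratio within 5 SD of library; inactive means the rest.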 Shown is part of a subset that was picked to be rich in actives.

The target of the experiment is Short transient receptor potential channel 4 (Mus musculus) (UniProt Q9QUQ5). Put plainly: positive allosteric modulators of TRPC4, primary screen, cell-based, mouse TRPC4beta, HEK293 mu-opioid, Fluo-4 calcium (AID 2227).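 On B-score: B-score of integrated fluorescence ratio over time as area under calcium response.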 The settings on record: DAMGO EC20, Fluo-4 Ca2+ flux, at 10 µM; hits give high values. (Calcium flux is commonly read through the fluorescence of an indicator in the cells.)
Sequence of Short transient receptor potential channel 4 (Mus musculus) (Q9QUQ5 whole entry, looked up): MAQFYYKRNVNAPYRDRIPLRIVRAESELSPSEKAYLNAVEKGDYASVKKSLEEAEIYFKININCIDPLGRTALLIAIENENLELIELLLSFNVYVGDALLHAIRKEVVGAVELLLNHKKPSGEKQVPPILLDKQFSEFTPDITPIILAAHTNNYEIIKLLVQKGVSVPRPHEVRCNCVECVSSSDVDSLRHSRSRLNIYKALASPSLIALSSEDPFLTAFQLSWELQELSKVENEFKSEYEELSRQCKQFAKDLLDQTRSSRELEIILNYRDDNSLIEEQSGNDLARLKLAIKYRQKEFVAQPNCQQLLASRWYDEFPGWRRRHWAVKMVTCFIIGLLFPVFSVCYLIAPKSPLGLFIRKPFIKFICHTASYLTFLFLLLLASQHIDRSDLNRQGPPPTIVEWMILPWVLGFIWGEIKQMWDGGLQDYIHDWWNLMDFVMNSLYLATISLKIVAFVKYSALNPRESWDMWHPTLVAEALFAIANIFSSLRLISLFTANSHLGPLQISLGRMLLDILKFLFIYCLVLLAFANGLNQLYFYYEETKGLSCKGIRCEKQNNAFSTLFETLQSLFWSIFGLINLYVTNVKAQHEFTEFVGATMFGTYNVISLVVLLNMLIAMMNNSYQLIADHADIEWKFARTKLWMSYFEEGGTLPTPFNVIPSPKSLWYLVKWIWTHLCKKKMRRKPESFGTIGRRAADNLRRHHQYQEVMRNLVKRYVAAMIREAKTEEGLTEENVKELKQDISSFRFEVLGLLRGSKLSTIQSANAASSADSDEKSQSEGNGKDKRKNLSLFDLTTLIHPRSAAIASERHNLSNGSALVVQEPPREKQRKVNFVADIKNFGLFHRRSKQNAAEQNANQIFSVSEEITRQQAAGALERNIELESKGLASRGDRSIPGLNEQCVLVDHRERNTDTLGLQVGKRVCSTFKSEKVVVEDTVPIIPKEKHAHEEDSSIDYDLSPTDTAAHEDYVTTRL
As for `CCCCCCn1cc(C(=O)O)c(=O)c2cc(F)c(N3CCCCC3)cc21`, the B-score is 12 (active).

As for `O=C(CN1CCN(c2ncc(C(F)(F)F)cc2Cl)CC1)Nc1ccc2c(c1)OCO2`, the B-score was 10 (active).

Consider `C=CCc1cc(C)ccc1OCCCn1ccnc1`, for which the B-score result is “inactive”.

On to `COc1cc(Cl)c(S(=O)(=O)N2CCN(Cc3ccc4c(c3)OCO4)CC2)cc1Cl`, for which the B-score is 37 (active).

Regarding `C/C(=N\N1CCN(Cc2ccc(C)cc2)CC1)c1ccco1`, the B-score result was “inactive”.

On to `CC(NC(=O)COc1ccc(-c2ccccc2)cc1)C1CCCO1` (centres undefined), for which the B-score entry was “inactive”.

As for `CC(=O)c1ccc(N2CCN(C(=O)C3CCN(S(=O)(=O)c4ccc5c(c4)CC(C)N5C(=O)C4CC4)CC3)CC2)cc1` (centres undefined), the B-score is 19 (active).

Consider `O=S(=O)(c1ccccc1)c1nc(-c2ccccc2)oc1NCCCN1CCOCC1`, for which the B-score entry was “inactive”.

As to `CCOC(=O)NN1C(=O)c2ccccc2NC1c1ccccc1O` (centres undefined), the B-score entry is “inactive”.

For the molecule `COc1ccccc1CNC(=O)C1CCN(S(=O)(=O)c2ccc3c(c2)CC(C)N3C(=O)C2CC2)CC1` (centres undefined), the B-score entry was “inactive”.

For the molecule `CCN(CC)CCOCCOc1ccc(Cl)c2ccccc12`, the B-score was 21 (active).

`COc1ccc(S(=O)(=O)n2cnc3ccccc32)c(C)c1`: the B-score entry was “inactive”.

Turning to `CC(C)c1nc(CNC(=O)CC2C(=O)NCCN2Cc2cccc(F)c2F)cs1` (centres undefined), the B-score entry was “inactive”.

On to `Cc1sc2nc(SCC(N)=O)n(C)c(=O)c2c1C`, for which the B-score was 29 (active).

As for `CCn1c(O)c(N=NC(=O)c2cccc(S(=O)(=O)N3CCCCC3)c2)c2ccccc21`, the B-score was 15 (active).

Take `Cc1cccc(N2C(=O)SC(SC(=Nc3ccccc3)Nc3ccccc3)C2=O)c1` (centres undefined): the B-score entry was “inactive”.

For `O=C(Nc1nnc(SCc2ccccc2Cl)s1)c1cccc([N+](=O)[O-])c1`, the B-score was 12 (active).

With `CN(C)CCCSc1ccccc1NC(=O)/C=C/c1ccccc1`, the B-score result was “inactive”.

For the molecule `CCOc1ccc(S(=O)(=O)NCCCn2ccnc2)cc1NC(C)=O`, the B-score entry was “inactive”.

With `CC(C)CC(COCc1ccc(Cl)cc1)N1CCN(C(=O)c2ccc(C(F)(F)F)cc2)CCC1=O` (centres undefined), the B-score result was “inactive”.

With `Cc1ccc(/C=N/NC(=S)Nc2cccc(S(=O)(=O)N(C)C)c2)o1`, the B-score entry is “inactive”.

With `O=C1CSC(c2ccc(Cl)cc2)N1` (centres undefined), the B-score entry is “inactive”.

Consider `Cc1cc(-n2nc(C)cc2C)n2nc(C)c(-c3ccccc3)c2n1`, for which the B-score entry was “inactive”.

Turning to `CCCc1nc2scc(-c3ccc(C)cc3)c2c(=O)n1N`, the B-score result was “inactive”.

On to `Cc1cc(/C=N/n2cnnc2)c(C)n1-c1ccc2ncccc2c1`, for which the B-score entry is “inactive”.

Turning to `Cc1cccc(C)c1NC(=O)C1(N(C(=O)c2ccccn2)c2ccc(O)cc2)CCCCC1`, the B-score entry is “inactive”.

`COC(=O)c1cc(N2CCNCC2)nc2ccccc12`: the B-score was 39 (active).

On to `O=C(O)c1cc2ccccc2c(=O)s1`, for which the B-score result was “inactive”.

For the molecule `CCOC12CC(C)(C)CC(C)(CC3=C1C(=O)CC(C)(C)C3)C2` (centres undefined), the B-score entry was “inactive”.

`Cc1cc(C(=O)Nc2ccccc2N2CCOCC2)c2ccccc2n1`: the B-score entry was “inactive”.

Turning to `CCOC(=O)C1=C(NC(=S)NC(=O)c2ccccc2)c2ccccc2CC1(C)C`, the B-score is 25 (active).

Turning to `ONC(=Nc1ccccc1)c1ccccc1Cl`, the B-score entry is “inactive”.

For `O=C(N/N=C/c1ccc(Cl)cc1)c1nc2ccc([N+](=O)[O-])cc2c(=O)[nH]1`, the B-score entry is “inactive”.

Turning to `N#Cc1cc([N+](=O)[O-])ccc1NCC1CCCO1` (centres undefined), the B-score result is “inactive”.

Take `Cc1ccc(S(=O)(=O)N2CCN(Cc3cccc(C)c3O)CC2)cc1`: the B-score result is “inactive”.

In the case of `C=CCc1cccc2cc(C(=O)OCC)c(=O)oc12`, the B-score entry was “inactive”.

In the case of `COc1ccc(/C=C2/S/C(=N/N=C3\CC4CCC3(C)C4(C)C)NC2=O)cc1` (centres undefined), the B-score entry is “inactive”.

`Cc1ccccc1C(CC(=O)c1cccs1)C(C#N)C#N` (centres undefined): the B-score entry is “inactive”.

For `CCOc1ccc(Nc2nc(Cc3nnc(SCC(=O)NC4CCCC4)n3C)cs2)cc1`, the B-score result was “inactive”.

With `Cc1ccc(-c2nnn(CC(=O)N(Cc3ccco3)C(C(=O)NC(C)(C)C)c3ccncc3)n2)o1` (centres undefined), the B-score result was “inactive”.

Take `COC(=O)Cc1csc(/N=C/c2c(O)n(-c3cccc(C(F)(F)F)c3)c(=O)c3ccccc23)n1`: the B-score result was “inactive”.

Turning to `O=S(=O)(c1ccc(F)cc1)N1CCN(Cc2ccccc2C(F)(F)F)CC1`, the B-score was 11 (active).

With `O=c1c2ccccc2oc2nc3n(c(=O)c12)CCCS3`, the B-score result was “inactive”.

As to `O=C(NC1CC1)C1=C[C@H](c2c[nH]c3ccccc23)C[C@H](OCc2ccc(CO)cc2)O1`, the B-score was 11 (active).

On to `COc1cc(/C=C2/SC(=S)N(Cc3ccccc3)C2=O)cc(OC)c1O`, for which the B-score result is “inactive”.

Regarding `O=C(c1ccc(F)cc1)c1c[nH]c(C(=O)NCc2cccnc2)c1`, the B-score entry is “inactive”.

For the molecule `CCOc1ccc(NS(=O)(=O)c2ccc(C)c(C(N)=O)c2)cc1`, the B-score entry is “inactive”.

Turning to `Cc1cccc(CN2CCC(CNC(=O)Nc3ccc(F)c(Cl)c3)CC2)c1`, the B-score result was “inactive”.

`CN(C)CCCN(Cc1cc2cc3c(cc2[nH]c1=O)OCCO3)C(=O)NC1CCCCC1`: the B-score entry is “inactive”.

For the molecule `COC(=O)c1c(NC(=O)CN2CCN(S(=O)(=O)c3ccccc3[N+](=O)[O-])CC2)sc2c1CCC(C)C2` (centres undefined), the B-score result is “inactive”.

Regarding `Oc1c(Br)cccc1/C=N/Nc1c(F)c(F)c(F)c(F)c1F`, the B-score was 11 (active).

As for `Cc1ccc(NC(=S)NC(=O)c2ccc(-c3ccccc3)cc2)cc1`, the B-score result is “inactive”.

As for `O=C(Nc1nnc(SCc2c(Cl)cccc2Cl)s1)c1cccc([N+](=O)[O-])c1`, the B-score entry was “inactive”.

`CC(=C1C(=O)c2ccccc2C1=O)N1CCN(c2ccccn2)CC1`: the B-score entry is “inactive”.

In the case of `COc1ccc(S(=O)(=O)NC(C)c2ccccc2)cc1C(=O)N1CCCCC1` (centres undefined), the B-score result is “inactive”.

Regarding `CCC(=O)/C(=C(/O)c1ccccc1)c1nc2ccccc2[nH]1`, the B-score result was “inactive”.

For `Fc1ccccc1/C=N/Nc1cc(N2CCCCC2)ncn1`, the B-score entry is “inactive”.

For `CCCCCOc1ccc(CSC2=NCCN2)cc1[N+](=O)[O-]`, the B-score result is “inactive”.

As to `C=C(C)COc1ccc(-c2nc(N)ncc2-c2ccccc2OC)c(O)c1`, the B-score is 22 (active).

For `COc1ccc(-c2cc(C(=O)N3CCN(Cc4ccc5c(c4)OCO5)CC3)on2)cc1OC`, the B-score result is “inactive”.

With `Cc1sc2nc(SCCO)n(-c3ccccc3)c(=O)c2c1C`, the B-score entry was “inactive”.

With `COCCNC(=S)N1CCC(NC(=O)C23CC4CC(CC(C4)C2)C3)CC1`, the B-score result is “inactive”.

For `Oc1cccc(/C=N/Nc2ccc(Cl)nn2)c1O`, the B-score result is “inactive”.

For the molecule `Cc1cccc(Cn2c(SCCO)nc3c2c(=O)n(C)c(=O)n3C)c1`, the B-score entry was “inactive”.

With `CC(=N\NC(=O)c1cc(Br)ccc1O)/C(=N/O)C(=O)Nc1ccccc1`, the B-score result was “inactive”.

In the case of `Cc1nn(CC(=O)Nc2ccc(N(C)C)cc2)c(C)c1[N+](=O)[O-]`, the B-score entry is “inactive”.

Turning to `Cc1ccc(-c2nnn(CC(=O)N(CCO)C(C(=O)NC(C)(C)C)c3ccncc3)n2)cc1` (centres undefined), the B-score was 10 (active).

On to `O=S(=O)(NCCCc1ccccc1)c1ccc(Br)cc1`, for which the B-score entry is “inactive”.

Consider `CCOC(=O)C1CCCN(CCSc2ccc(C)cc2)C1` (centres undefined), for which the B-score result was “inactive”.
